# According to PubChem BioAssay (Tox21):
# A number with no mark means an inactive call. Records with an inconclusive call do not appear. A call without a number means that no potency is given here. The source made the active and inactive calls. Unless noted, calls follow the shape of the full dose curve.
# Key:
# [1] = Nuclear factor erythroid 2-related factor 2/antioxidant responsive element (Nrf2/ARE) small molecule agonists: luciferase reporter gene qHTS assay in human keratinocytes (AID 1919969); also: nearly all actives have a fitted effect of over 35% in size; also: potency is read from the fitted curve at half-maximal effect
# [2] = molecular target: Gonadotropin-releasing hormone receptor (Homo sapiens) (UniProt P30968); test: Human gonadotropin-releasing hormone receptor (GnRHR) small molecule agonists, calcium flux assay in GnRHR-HEK293 cells (AID 1920063); also: nearly all actives have a fitted effect of over 35% in size
# Gonadotropin-releasing hormone receptor (Homo sapiens), sequence (P30968 whole entry, looked up): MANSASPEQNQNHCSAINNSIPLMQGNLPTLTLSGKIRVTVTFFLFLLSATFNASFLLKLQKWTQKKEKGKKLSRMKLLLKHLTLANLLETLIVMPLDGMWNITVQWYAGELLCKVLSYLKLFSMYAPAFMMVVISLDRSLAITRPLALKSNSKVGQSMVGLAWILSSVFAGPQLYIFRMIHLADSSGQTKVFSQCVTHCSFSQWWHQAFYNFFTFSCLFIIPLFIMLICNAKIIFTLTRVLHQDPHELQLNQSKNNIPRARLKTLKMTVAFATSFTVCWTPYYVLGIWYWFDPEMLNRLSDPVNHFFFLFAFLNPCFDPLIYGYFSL
# Summary of the method: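 Stable human GnRHR HEK293 line. 18 h plating, then calcium dye for 1 h at 37 C. Agonist-mode compound addition from DMSO stocks; fluorescence monitored 3 min.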
# [3] = molecular target: KiSS-1 receptor (Homo sapiens) (UniProt Q969F8); test: Human kisspeptin (KISS1R) small molecule agonists, calcium flux assay in KISS1R-HEK293 cells (AID 1920064; active = well fitted activation curve with a large enough effect in the repeat runs)
# KiSS-1 receptor (Homo sapiens), sequence (Q969F8 whole entry, looked up): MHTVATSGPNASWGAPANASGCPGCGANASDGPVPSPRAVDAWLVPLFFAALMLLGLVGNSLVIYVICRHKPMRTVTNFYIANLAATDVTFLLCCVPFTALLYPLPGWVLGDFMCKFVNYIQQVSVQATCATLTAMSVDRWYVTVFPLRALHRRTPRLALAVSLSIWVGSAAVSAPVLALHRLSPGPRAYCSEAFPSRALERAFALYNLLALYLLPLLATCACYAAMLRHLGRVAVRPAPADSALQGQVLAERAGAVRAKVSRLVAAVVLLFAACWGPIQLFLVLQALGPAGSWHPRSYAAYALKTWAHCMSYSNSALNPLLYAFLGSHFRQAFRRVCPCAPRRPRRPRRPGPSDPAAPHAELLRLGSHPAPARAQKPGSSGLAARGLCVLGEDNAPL
# Summary of the method: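 After overnight (18 h) culture at 37 C/5% CO2, human KISS1R-HEK293 cells received calcium dye for 1 h, then test compound; emission at 540 nm (excitation 480 nm) was tracked for 3 min.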
# [4] = G protein-coupled receptor (GPCR) small molecule agonists, calcium flux assay: HEK293 wild type cell line counter screen (AID 1920065)
# Summary of the method: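 Following 18 h incubation at 37 C/5% CO2, plates got calcium dye for 1 h; compounds, ATP or DMSO were then pinned in and fluorescence followed kinetically (480/540 nm).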
# [5] = p53 small molecule agonists, cell-based qHTS assay with human liver microsomes (AID 1963577);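 also: p53 response element beta-lactamase reporter cells with liver microsomes plus NADPH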
# Summary of the method: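 16 h, 37 C exposure of p53RE-bla cells to compounds with human liver microsomes and NADPH (0.5 mg/mL final each); detection via LiveBLAzer mixture, 2 h dark at room temperature.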
# [6] = p53 small molecule agonists, cell-based qHTS assay with rat liver microsomes (AID 1963578)
# Summary of the method: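 With rat liver microsomes and NADPH present (0.5 mg/mL final each), p53RE-bla cells are treated with compound for 16 h at 37 C. LiveBLAzer detection mixture is then applied for 2 h at room temperature in the dark.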
# [7] = p53 small molecule agonists, cell-based qHTS assay with human liver microsomes: qHTS cell viability counter screen (AID 1963579); also: nearly all actives have a fitted effect of over 45% in size
# Summary of the method: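 In this multiplexed counter screen, the reporter plates were subsequently treated with CellTiter-Glo so that cell viability, reflected by luminescence, could be recorded for p53RE-bla cells dosed 16 h with compounds under microsomal activation (HLM and NADPH).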
# [8] = p53 small molecule agonists, cell-based qHTS assay: qHTS cell viability counter screen (AID 1963581); also: nearly all actives have a fitted effect of over 45% in size
# Summary of the method: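 qHTS counter screen: 16 h compound exposure at 37 C of p53RE-bla HCT-116 cells (4,000 per well, seeded 5 h prior), cell viability by ATP luminescence.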
# [9] = molecular target: 5-hydroxytryptamine receptor 2A (Homo sapiens) (UniProt P28223); test: 5-hydroxytryptamine receptor 2A (HTR2A) small molecule antagonists, cell-based qHTS assay (AID 1963586); also: nearly all actives have a fitted effect of over 45% in size; also: potency is read from the fitted curve at half-maximal effect
# 5-hydroxytryptamine receptor 2A (Homo sapiens), sequence (P28223 whole entry, looked up): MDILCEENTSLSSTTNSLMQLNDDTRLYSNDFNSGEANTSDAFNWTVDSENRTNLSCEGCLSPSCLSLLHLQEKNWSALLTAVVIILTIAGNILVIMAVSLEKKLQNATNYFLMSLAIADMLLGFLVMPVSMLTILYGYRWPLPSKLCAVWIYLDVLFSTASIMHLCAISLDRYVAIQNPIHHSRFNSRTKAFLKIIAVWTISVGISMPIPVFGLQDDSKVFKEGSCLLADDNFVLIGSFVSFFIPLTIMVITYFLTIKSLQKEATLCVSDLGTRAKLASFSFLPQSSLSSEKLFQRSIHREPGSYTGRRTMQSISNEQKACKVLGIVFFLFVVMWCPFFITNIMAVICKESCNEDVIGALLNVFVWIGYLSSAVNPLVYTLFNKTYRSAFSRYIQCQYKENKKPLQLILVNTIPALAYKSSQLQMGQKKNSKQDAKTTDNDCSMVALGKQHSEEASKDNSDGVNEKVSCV
# Summary of the method: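 CHO cells stably expressing human HTR2A were plated for 18 h at 37 C, then loaded with calcium dye for 1 h. Compounds were preincubated 5 min at room temperature before DOI (4 nM solution) was added. Kinetic fluorescence was read for 3 min.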
# [10] = molecular target: Muscarinic acetylcholine receptor M1 (Homo sapiens) (UniProt P11229); test: Cholinergic receptor muscarinic 1 (CHRM1) small molecule agonists, cell-based qHTS assay (AID 1963589); also: nearly all actives have a fitted effect of over 35% in size
# Muscarinic acetylcholine receptor M1 (Homo sapiens), sequence (P11229 whole entry, looked up): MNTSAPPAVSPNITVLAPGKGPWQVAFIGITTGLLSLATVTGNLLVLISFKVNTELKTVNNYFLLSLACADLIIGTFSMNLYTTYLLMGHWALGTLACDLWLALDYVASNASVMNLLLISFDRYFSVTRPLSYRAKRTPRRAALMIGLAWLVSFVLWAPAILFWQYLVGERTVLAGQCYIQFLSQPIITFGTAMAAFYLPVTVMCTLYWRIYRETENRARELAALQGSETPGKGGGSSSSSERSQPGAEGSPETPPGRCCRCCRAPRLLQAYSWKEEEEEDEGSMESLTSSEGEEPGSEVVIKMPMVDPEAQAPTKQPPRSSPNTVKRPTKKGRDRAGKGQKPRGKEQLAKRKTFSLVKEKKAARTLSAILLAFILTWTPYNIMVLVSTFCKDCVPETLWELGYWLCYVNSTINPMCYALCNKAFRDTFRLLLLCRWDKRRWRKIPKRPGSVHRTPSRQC
# Summary of the method: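 Kinetic fluorescence (1 s intervals) of calcium-sensitive dye in human M1 CHO cells after compound addition; cells pre-incubated 18 h at 37 C/5% CO2 and dye-loaded 1 h.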
# [11] = molecular target: Beta-2 adrenergic receptor (Homo sapiens) (UniProt P07550); test: Adrenergic beta2 receptor (ADRB2) small molecule antagonists, cell-based qHTS assay (AID 1963592); also: nearly all actives have a fitted effect of over 50% in size; also: potency is read from the fitted curve at half-maximal effect
# Beta-2 adrenergic receptor (Homo sapiens), sequence (P07550 whole entry, looked up): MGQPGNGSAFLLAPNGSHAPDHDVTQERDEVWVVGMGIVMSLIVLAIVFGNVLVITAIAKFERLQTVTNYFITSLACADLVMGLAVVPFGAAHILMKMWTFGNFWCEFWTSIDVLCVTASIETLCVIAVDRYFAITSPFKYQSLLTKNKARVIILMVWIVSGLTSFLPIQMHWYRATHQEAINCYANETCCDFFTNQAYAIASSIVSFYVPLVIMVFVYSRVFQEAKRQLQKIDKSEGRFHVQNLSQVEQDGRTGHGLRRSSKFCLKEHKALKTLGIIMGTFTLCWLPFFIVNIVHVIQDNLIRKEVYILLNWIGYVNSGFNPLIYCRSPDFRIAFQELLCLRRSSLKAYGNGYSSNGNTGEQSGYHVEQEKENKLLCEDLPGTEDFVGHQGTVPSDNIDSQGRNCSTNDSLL
# Summary of the method: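 Assay format: CHO-ADRB2 cells, 18-20hr seeding at 37C/5% CO2, then compound plus 1nM isoproterenol agonist mix for 0.5hr RT. Homogeneous time-resolved fluorescence cAMP detection after 1hr, expressed as 665/615 nm ratio.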
# [12] = molecular target: D(2) dopamine receptor (Homo sapiens) (UniProt P14416); test: Dopamine D2 receptor (DRD2) small molecule agonists, cell-based qHTS assay (AID 1963594); also: nearly all actives have a fitted effect of over 35% in size
# D(2) dopamine receptor (Homo sapiens), sequence (P14416 whole entry, looked up): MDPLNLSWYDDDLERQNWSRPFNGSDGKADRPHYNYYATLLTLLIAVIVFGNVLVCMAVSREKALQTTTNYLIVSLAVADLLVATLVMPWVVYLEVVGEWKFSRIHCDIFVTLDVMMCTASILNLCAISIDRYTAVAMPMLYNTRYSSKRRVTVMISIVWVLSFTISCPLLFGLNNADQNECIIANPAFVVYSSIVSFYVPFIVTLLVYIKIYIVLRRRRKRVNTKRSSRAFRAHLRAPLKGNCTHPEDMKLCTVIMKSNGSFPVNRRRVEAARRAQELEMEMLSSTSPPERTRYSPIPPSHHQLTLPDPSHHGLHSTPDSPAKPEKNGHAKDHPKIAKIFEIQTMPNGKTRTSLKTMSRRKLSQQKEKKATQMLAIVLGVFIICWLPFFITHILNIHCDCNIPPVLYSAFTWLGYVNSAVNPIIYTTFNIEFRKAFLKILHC
# Summary of the method: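 HEK293 cells stably expressing human DRD2, pre-treated with PDE inhibitor Ro20-1724 (0.1 mM final) and compound 10 min at room temperature, then stimulated with NKH477 (200nM […]) for 30 min. cAMP read by HTRF (665/620 nm).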
# [13] = molecular target: D(2) dopamine receptor (Homo sapiens) (UniProt P14416); test: Dopamine D2 receptor (DRD2) small molecule antagonists, cell-based qHTS assay (AID 1963595; active = well fitted inhibition curve with a large enough effect in the signal ratio in the repeat runs, with a control signal flat; the % refers to the signal ratio)
# Summary of the method: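 Cells were plated and grown for 24 h at 37 °C. Ro20-1724 (0.1 mM final) went in first, then compound for 10 min. NKH477 (200 nM) with quinpirole (12 nM) followed for 30 min at RT, then HTRF detection reagents for 1 h.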
# [14] = p53 small molecule agonists, cell-based qHTS assay (AID 1963582; active = well fitted activation curve with a large enough effect in the signal ratio in the repeat runs, not every such curve was filed as active; the % refers to the signal ratio; also: potency is read from the fitted curve at half-maximal effect)
# Summary of the method: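 Measured: fluorescence from cleaved LiveBLAzer substrate. System: p53RE-bla cells, 16 h compound treatment at 37 C, 2 h substrate step at room temperature.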
# [15] = molecular target: 5-hydroxytryptamine receptor 2A (Homo sapiens) (UniProt P28223); test: 5-hydroxytryptamine receptor 2A (HTR2A) small molecule agonists, cell-based qHTS assay (AID 1963587); also: nearly all actives have a fitted effect of over 30% in size; also: potency is read from the fitted curve at half-maximal effect
# Summary of the method: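 CHO cells stably expressing human HTR2A, plated 18 h, loaded with calcium dye 1 h at 37 C. Agonist mode: compounds added and intracellular calcium fluorescence recorded kinetically for 2 min at 1 sec intervals.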
# [16] = molecular target: Muscarinic acetylcholine receptor M1 (Homo sapiens) (UniProt P11229); test: Cholinergic receptor muscarinic 1 (CHRM1) small molecule antagonists, cell-based qHTS assay (AID 1963588); also: nearly all actives have a fitted effect of over 40% in size; also: potency is read from the fitted curve at half-maximal effect
# Summary of the method: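 Compounds were tested at 15 concentrations in three independent runs. Dye-loaded CHRM1-CHO cells were exposed 5 min at room temperature before stimulation by acetylcholine added at 50nM. Intracellular calcium was read kinetically on FDSS for 3 min.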
# [17] = cAMP Responsive Elements (CRE) small molecule agonists, cell-based qHTS assay (AID 1963590)
# Summary of the method: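 Test agents in DMSO were incubated 3 h at 37 C/5% CO2 with CRE-bla HEK 293T cells seeded 18 h earlier; LiveBLAzer B/G FRET substrate was added and read after 2 h at room temperature.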
# [18] = cAMP Responsive Elements (CRE) small molecule antagonists, cell-based qHTS assay (AID 1963591; active = well fitted inhibition curve with a large enough effect in the signal ratio in the repeat runs, not every such curve was filed as active; the % refers to the signal ratio)
# Summary of the method: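 Reporter line CRE-bla HEK 293T in dialyzed-FBS DMEM; cells preincubated 18 h, treated 3 h with compound plus NKH477 (0.25 uM final); LiveBLAzer FRET, 2 h RT.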
# [19] = p53 small molecule agonists, cell-based qHTS assay with rat liver microsomes: qHTS cell viability counter screen (AID 1963580); also: nearly all actives have a fitted effect of over 45% in size
# Summary of the method: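 After the beta-lactamase ratio was read, CellTiter-Glo was added to the same wells and luminescence measured at 30 min; cells had been treated 16 h at 37 C with compounds, rat liver microsomes and NADPH (0.5 mg/mL final each).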
# [20] = molecular target: Beta-2 adrenergic receptor (Homo sapiens) (UniProt P07550); test: Adrenergic beta2 receptor (ADRB2) small molecule agonists, cell-based qHTS assay (AID 1963593); also: potency is read from the fitted curve at half-maximal effect;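 as to activation: CHO cells stably overexpressing human ADRB2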
# Summary of the method: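 CHO cells stably over-expressing ADRB2 were plated overnight at 37C, then dosed with compounds plus a stimulation mix containing 100uM IBMX and 25uM Ro-20-1724 for 0.5hr at room temperature. cAMP was measured by HTRF competition, 1hr.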
SMILES,Potency [1],Potency [2],Potency [3],Potency [4],Potency [5],Potency [6],Potency [7],Potency [8],Potency [9],Potency [10],Potency [11],Potency [12],Potency [13],Potency [14],Potency [15],Potency [16],Potency [17],Potency [18],Potency [19],Potency [20]
Cc1cc(SCc2sc(-c3ccc(C(F)(F)F)c(F)c3)nc2C)ccc1OCC(=O)O,61.1 µM (active),inactive,inactive,inactive,inactive,inactive,inactive,inactive,42.1 µM (active),inactive,inactive,inactive,inactive,,,,,,,
Cc1nc(N)nc(N)n1,inactive,inactive,inactive,inactive,inactive,inactive,inactive,inactive,,inactive,inactive,inactive,,inactive,inactive,inactive,inactive,inactive,,
CC(C)(C)C(O)/C(=C\c1ccc(Cl)cc1Cl)n1cncn1 (configuration not stated),inactive,inactive,inactive,inactive,inactive,inactive,inactive,inactive,inactive,,inactive,inactive,,inactive,,inactive,,,,
ClC1=C(Cl)[C@]2(Cl)[C@H]3[C@H]([C@@H]4C=C[C@H]3C4)[C@@]1(Cl)C2(Cl)Cl,inactive,inactive,inactive,inactive,inactive,inactive,inactive,,inactive,inactive,,inactive,inactive,inactive,inactive,,inactive,inactive,inactive,
CC(C)[C@@H](C(=O)O[C@@H](C#N)c1cccc(Oc2ccccc2)c1)c1ccc(Cl)cc1,inactive,inactive,inactive,inactive,inactive,inactive,inactive,inactive,inactive,inactive,inactive,inactive,,,inactive,,,,inactive,inactive
CCC(C)(c1ccc(O)cc1)c1ccc(O)cc1,inactive,inactive,inactive,inactive,inactive,inactive,inactive,inactive,inactive,inactive,inactive,inactive,inactive,,inactive,inactive,inactive,inactive,inactive,inactive
Clc1ccc(Oc2ccccc2)cc1,inactive,inactive,inactive,inactive,inactive,inactive,inactive,inactive,,inactive,inactive,inactive,inactive,inactive,,inactive,inactive,inactive,,inactive
COc1cccc2c1cc([N+](=O)[O-])c1c(C(=O)O)cc3c(c12)OCO3,12.2 µM (active),inactive,inactive,inactive,inactive,inactive,inactive,inactive,inactive,inactive,inactive,inactive,,,inactive,inactive,,,,
ClC1=C(Cl)[C@]2(Cl)[C@@H]3[C@@H](Cl)[C@H]4O[C@H]4[C@@H]3C1(Cl)C2(Cl)Cl,inactive,inactive,inactive,inactive,inactive,inactive,inactive,inactive,,inactive,,,,,inactive,inactive,,,inactive,61.1 µM (active)
CC1=C(C(=O)Nc2ccccc2)S(=O)(=O)CCO1,10.9 µM (active),inactive,inactive,inactive,inactive,inactive,inactive,,inactive,inactive,inactive,inactive,inactive,28.9 µM (active),inactive,inactive,inactive,inactive,inactive,
O=C1OC(CCN2CCCCC2)OC1(c1ccccc1)c1ccccc1 (configuration not stated),29.8 µM (active),inactive,inactive,inactive,inactive,inactive,inactive,inactive,,inactive,,inactive,inactive,inactive,inactive,2.31 µM (active),inactive,inactive,,inactive
O=c1ssc(Cl)c1Cl,24.3 µM (active),inactive,inactive,inactive,inactive,inactive,inactive,inactive,inactive,inactive,inactive,inactive,,inactive,inactive,inactive,inactive,,inactive,inactive
CCCN(CCCl)c1c([N+](=O)[O-])cc(C(F)(F)F)cc1[N+](=O)[O-],inactive,inactive,inactive,inactive,inactive,inactive,inactive,inactive,inactive,inactive,inactive,inactive,inactive,inactive,inactive,,inactive,inactive,inactive,inactive
CCO[C@H]1O[C@@H]2OC3(C)CC[C@H]4[C@H](C)CC[C@@H]([C@H]1C)[C@@]24OO3,inactive,inactive,inactive,inactive,inactive,inactive,inactive,inactive,inactive,inactive,inactive,inactive,inactive,inactive,,inactive,inactive,,inactive,
CC(C)N1C(=O)N(c2ccccc2)CSC1=NC(C)(C)C,inactive,inactive,inactive,inactive,inactive,inactive,inactive,inactive,inactive,inactive,inactive,inactive,inactive,,,inactive,,,inactive,inactive
OC(c1ccc(Cl)cc1)(c1ccc(Cl)cc1)c1cccnc1,inactive,inactive,inactive,inactive,inactive,inactive,inactive,,,inactive,inactive,inactive,inactive,inactive,inactive,16.8 µM (active),inactive,inactive,,
CCOc1cc(Oc2ccc(C(F)(F)F)cc2Cl)ccc1[N+](=O)[O-],inactive,inactive,inactive,inactive,inactive,inactive,inactive,inactive,inactive,inactive,,inactive,inactive,inactive,inactive,inactive,,inactive,inactive,
COc1ccc(OC)c(C=O)c1,inactive,inactive,inactive,inactive,inactive,inactive,inactive,,inactive,inactive,inactive,inactive,inactive,,inactive,inactive,inactive,inactive,inactive,
CO/N=C(\C(=O)OC)c1ccccc1CO/N=C(\C)c1cccc(C(F)(F)F)c1,inactive,inactive,inactive,inactive,inactive,inactive,inactive,inactive,inactive,inactive,inactive,,inactive,,inactive,inactive,,inactive,inactive,
[O-][Br+2]([O-])O,inactive,inactive,inactive,inactive,inactive,inactive,inactive,inactive,inactive,inactive,,inactive,inactive,inactive,inactive,inactive,inactive,inactive,inactive,
CCCN(CC1CC1)c1c([N+](=O)[O-])cc(C(F)(F)F)cc1[N+](=O)[O-],48.6 µM (active),inactive,inactive,inactive,inactive,inactive,inactive,inactive,inactive,inactive,inactive,inactive,inactive,inactive,inactive,inactive,inactive,,inactive,
Brc1ccc(Oc2ccc(Br)cc2Br)c(Br)c1,6.12 µM (active),inactive,inactive,inactive,inactive,inactive,inactive,,inactive,inactive,inactive,inactive,inactive,inactive,inactive,inactive,,inactive,inactive,inactive
CCC(C)Br (configuration not stated),inactive,inactive,inactive,inactive,inactive,inactive,inactive,inactive,inactive,inactive,inactive,inactive,inactive,inactive,inactive,,inactive,,inactive,
COc1ccccc1N1CCNCC1,inactive,inactive,inactive,inactive,inactive,inactive,,inactive,0.729 µM (active),inactive,13.3 µM (active),,inactive,inactive,1.69 µM (active),inactive,inactive,inactive,inactive,
CCOP(=O)(NC(C)C)Oc1ccc(SC)c(C)c1 (configuration not stated),,,,inactive,,,,,inactive,inactive,,,inactive,inactive,,inactive,,,inactive,
O=C(N[C@H](c1ccccc1)[C@@H]1CN2CCC1CC2)c1c(Cl)ccc(C(F)(F)F)c1Cl,inactive,inactive,inactive,inactive,inactive,inactive,inactive,inactive,inactive,inactive,inactive,,inactive,inactive,inactive,,,,inactive,
COc1ccc(Cc2nccc3cc(OC)c(OC)cc23)cc1OC,inactive,inactive,inactive,inactive,inactive,inactive,inactive,inactive,,,inactive,inactive,inactive,,,,,inactive,inactive,inactive
S=C=NCCc1ccccc1,43.4 µM (active),inactive,inactive,inactive,inactive,inactive,inactive,inactive,inactive,inactive,inactive,inactive,inactive,inactive,inactive,inactive,,inactive,inactive,inactive
BrCCCCBr,inactive,inactive,inactive,inactive,inactive,inactive,inactive,inactive,inactive,inactive,inactive,inactive,inactive,inactive,inactive,inactive,,,inactive,
